Reference: PubChem BioAssay AID1159580 (chemical genetic matrix, 2015)
Several values for one entry are separate records, joined by “and”; a condition that tells them apart may be missing. Identical values can stand only once. The whole screen tested about 5,500 compounds, of which about 2,000 (36%) were called active. Not shown: some 18% with an inconclusive outcome. Rule as the data show it: active = normalized growth mostly below about 0.91 (no sharp cut-off); inconclusive = no clear call, values can overlap the other calls; inactive = mostly above about 0.92. Some of the results follow.

Assay: chemical genetic growth profiling, strain panel (AID 1159580);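 also: tested at 20 µM; growth read once vehicle control cultures reached saturation at 30 °C; 1 = growth at the plate median or of vehicle wells; lower values mean less growth of the strain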
Conditions: S. cerevisiae deletion strains, growth OD

Measured: normalized growth

CC[C@H]1OC(=O)[C@H](C)[C@@H](O[C@H]2C[C@@](C)(OC)[C@@H](O)[C@H](C)O2)[C@H](C)[C@@H](O[C@@H]2O[C@H](C)C[C@H](N(C)C)[C@H]2O)[C@](C)(O)C[C@@H](C)/C(=N/OCOCCOC)[C@H](C)[C@@H](O)[C@]1(C)O
inactive: locus YAL021C, strain ccr4, stronger effect = lower value 1.03 | locus YAL026C, strain drs2, stronger effect = lower value 1.02 | locus YAL030W, strain snc1, stronger effect = lower value 0.998 | locus YBL061C, strain skt5, stronger effect = lower value 1.01 | locus YBR009C, strain hhf1, stronger effect = lower value 0.998 | locus YBR021W, strain FUR4, stronger effect = lower value 1.02 | locus YBR023C, strain chs3, stronger effect = lower value 1.01 | locus YBR171W, strain sec66, stronger effect = lower value 1.03 | locus YBR229C, strain ROT2, stronger effect = lower value 1.01 | locus YBR231C, strain swc5, stronger effect = lower value 1.01 | locus YBR279W, strain paf1, stronger effect = lower value 1 | locus YCL011C, strain gbp2, stronger effect = lower value 1.01 | locus YCL016C, strain dcc1, stronger effect = lower value 1 | locus YCL029C, strain bik1, stronger effect = lower value 0.988 | locus YCL069W, strain vba3, stronger effect = lower value 1.02 | locus YCR088W, strain abp1, stronger effect = lower value 1.01 | locus YDL005C, strain med2, stronger effect = lower value 1.01 | locus YDL035C, strain GPR1, stronger effect = lower value 1.01 | locus YDL040C, strain nat1, stronger effect = lower value 1.01 | locus YDL074C, strain BRE1, stronger effect = lower value 0.975 | locus YDL101C, strain DUN1, stronger effect = lower value 0.991 | locus YDL134C, strain PPH21, stronger effect = lower value 1.01 | locus YDL185W, strain tfp1, stronger effect = lower value 1 | locus YDL192W, strain arf1, stronger effect = lower value 1.01 | locus YDR001C, strain nth1, stronger effect = lower value 1.01 | locus YDR069C, strain doa4, stronger effect = lower value 1.03 | locus YDR101C, strain arx1, stronger effect = lower value 0.994 | locus YDR137W, strain rgp1, stronger effect = lower value 0.969 | locus YDR159W, strain sac3, stronger effect = lower value 0.996 | locus YDR162C, strain NBP2, stronger effect = lower value 1.01 | locus YDR195W, strain ref2 0.994 | locus YDR297W, strain sur2, stronger effect = lower value 1.02 | locus YDR318W, strain mcm21, stronger effect = lower value 0.995 | locus YDR334W, strain swr1, stronger effect = lower value 1.01 | locus YDR335W, strain msn5, stronger effect = lower value 1.01 | locus YDR388W, stronger effect = lower value 0.999 | locus YDR392W, strain spt3, stronger effect = lower value 0.949 | locus YDR502C, strain sam2, stronger effect = lower value 1.01 | locus YEL003W, strain gim4, stronger effect = lower value 1.02 | locus YEL037C, strain rad23, stronger effect = lower value 1.02 | locus YEL061C, strain CIN8 (second series), stronger effect = lower value 1 | locus YEL061C, strain CIN8, stronger effect = lower value 1 | locus YER015W, strain faa2, stronger effect = lower value 1.01 | locus YER016W, strain bim1, stronger effect = lower value 0.995 | locus YER110C, stronger effect = lower value 1 | locus YER111C, strain swi4, stronger effect = lower value 1.01 | locus YER155C, strain BEM2 (second series), stronger effect = lower value 0.897 | locus YER155C, strain BEM2, stronger effect = lower value 1 | locus YER167W, strain BCK2, stronger effect = lower value 1 | locus YFR010W, strain ubp6, stronger effect = lower value 1.02 | locus YGL078C, strain dbp3, stronger effect = lower value 1 | locus YGL086W, strain mad1, stronger effect = lower value 1 | locus YGL167C, strain pmr1, stronger effect = lower value 1 | locus YGL173C, strain kem1, stronger effect = lower value 1.02 | locus YGL227W, strain vid30, stronger effect = lower value 1.03 | locus YGL240W, strain doc1, stronger effect = lower value 1.02 | locus YGL248W, strain PDE1, stronger effect = lower value 0.993 | locus YGL253W, strain hxk2, stronger effect = lower value 1.01 | locus YGR135W, strain pre9, stronger effect = lower value 1.04 | locus YGR229C, strain SMI1, stronger effect = lower value 1.01 | locus YHR013C, strain ard1, stronger effect = lower value 0.983 | locus YHR027C, strain rpn1, stronger effect = lower value 0.999 | locus YHR030C, strain SLT2, stronger effect = lower value 1.01 and 0.997 | locus YHR079C, strain IRE1 (second series), stronger effect = lower value 0.98 | locus YHR079C, strain IRE1, stronger effect = lower value 0.985 | locus YHR094C, strain hxt1, stronger effect = lower value 0.987 | locus YHR129C, strain ARP1, stronger effect = lower value 1.01 | locus YHR142W, strain chs7, stronger effect = lower value 1.02 | locus YHR200W, strain rpn10, stronger effect = lower value 1.01 | locus YIL066C, strain RNR3, stronger effect = lower value 0.983 | locus YIL073C, strain SPO22, stronger effect = lower value 1.07 | locus YIL125W, strain kgd1, stronger effect = lower value 1 | locus YIR030C, strain dcg1, stronger effect = lower value 0.997 | locus YJL092W, strain hpr5, stronger effect = lower value 1.01 | locus YJL095W, strain BCK1 (second series), stronger effect = lower value 1.01 | locus YJL095W, strain BCK1, stronger effect = lower value 0.97 and 0.99 | locus YJL115W, strain asf1, stronger effect = lower value 1.04 | locus YJL129C, strain trk1, stronger effect = lower value 1.02 | locus YJL134W, strain LCB3, stronger effect = lower value 1 | locus YJL154C, strain vps35, stronger effect = lower value 1.01 | locus YJL164C, strain tpk1, stronger effect = lower value 1.01 | locus YJL166W, strain qcr8, stronger effect = lower value 1.01 | locus YJL168C, strain set2, stronger effect = lower value 0.992 | locus YJL187C, strain SWE1 (second series), stronger effect = lower value 0.97 | locus YJL187C, strain SWE1, stronger effect = lower value 1.02 | locus YJR043C, strain POL32, stronger effect = lower value 1.01 | locus YJR066W, strain TOR1, stronger effect = lower value 0.977
